Seven compounds from PubChem BioAssay (Tox21) can be followed below.

Experiment [1] can be described thus: qHTS assay to identify small molecule agonists of the sonic hedgehog signaling (Shh) pathway (AID 1259368; calls by dose curve; further: series mostly up to about 92 µM; nearly all actives have a fitted effect of over 15% in size). An outline of the steps: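 NIH/3T3-derived 3T3Gli1-Luc cells carrying a stably integrated Gli1 response element–firefly luciferase reporter were plated, left 4 hr at 37 C, then given compounds in DMSO for 24 hr. Luminescence was read 30 min after adding luciferase reagent.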
In general terms: In qHTS, concentration-response curves come from the screen itself.

Experiment [2] in a line: qHTS assay to identify small molecule antagonists of the sonic hedgehog signaling (Shh) pathway (AID 1259369; calls by dose curve; further: nearly all actives have a fitted effect of over 45% in size; further: potency means the concentration at half of the fitted maximal effect). The gist of the method:
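NIH/3T3-derived 3T3Gli1-Luc cells with stably integrated Gli1-Luc reporter were preincubated 4hr at 37 C, then given compounds in DMSO plus Shh conditioned medium and incubated 24hr. Firefly luciferase luminescence read after 30min reagent at room temperature.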

For experiment [3], the target named is Estrogen receptor beta (Homo sapiens) (UniProt Q92731). Put plainly: qHTS assay to identify small molecule agonists of the estrogen receptor beta (ER-beta) signaling pathway (AID 1259377; active means well fitted activation curve with a large enough effect in the signal ratio in the repeat runs, not every such curve was filed as active; the % refers to the signal ratio). An outline of the steps: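 qHTS in ER-beta-UAS-bla HEK293T cells: 6 hr settling, then 16 hr compound at 37C, then LiveBLAzer substrate 2 h at RT before fluorescence reading.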
Chain of Estrogen receptor beta (Homo sapiens) (Q92731 whole entry, looked up): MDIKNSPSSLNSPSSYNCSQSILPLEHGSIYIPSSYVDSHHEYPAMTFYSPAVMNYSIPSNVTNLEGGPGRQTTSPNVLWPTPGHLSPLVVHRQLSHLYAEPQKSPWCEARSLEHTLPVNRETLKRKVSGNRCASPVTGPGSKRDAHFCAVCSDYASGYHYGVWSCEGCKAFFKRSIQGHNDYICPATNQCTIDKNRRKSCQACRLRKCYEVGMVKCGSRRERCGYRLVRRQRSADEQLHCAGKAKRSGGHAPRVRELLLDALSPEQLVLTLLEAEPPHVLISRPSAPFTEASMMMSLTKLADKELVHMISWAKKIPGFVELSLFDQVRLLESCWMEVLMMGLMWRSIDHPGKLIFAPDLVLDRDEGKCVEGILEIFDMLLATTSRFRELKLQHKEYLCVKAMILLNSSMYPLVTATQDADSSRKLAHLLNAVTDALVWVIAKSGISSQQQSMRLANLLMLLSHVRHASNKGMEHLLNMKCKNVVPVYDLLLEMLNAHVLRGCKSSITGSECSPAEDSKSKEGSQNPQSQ

Experiment [4] has the same target. The experiment can be described thus: qHTS assay to identify small molecule antagonists of the estrogen receptor beta (ER-beta) signaling pathway (AID 1259378; active means well fitted inhibition curve with a large enough effect in the signal ratio in the repeat runs, not every such curve was filed as active; the % refers to the signal ratio; further: potency means the concentration at half of the fitted maximal effect). The gist of the method: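 ER-beta-UAS-bla HEK293T (GripTite) cells in 2% charcoal-stripped FBS medium were preincubated 6 hr at 37C, dosed with compound, then stimulated with 1 nM E2 (final) for 16 hr; beta-lactamase reporter read by B/G FRET fluorescence after 2 hr substrate loading.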

The nature of experiment [5]: qHTS assay to identify small molecule agonists of the androgen receptor (AR) signaling pathway in the presence of an antagonist - cell viability counter screen (AID 1259379). Further: nearly all actives have a fitted effect of over 25% in size. Further: potency means the concentration at half of the fitted maximal effect. The gist of the method: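 MDA-kb2 human breast carcinoma cells (stable MMTV-luciferase, AR/GR responsive) were seeded 3,000 cells/well, pre-incubated 5 hr at 37C without CO2, then given 3.0uM nilutamide and compounds at 15 concentrations for 16 hr. Viability was read by CellTiter-Fluor fluorescence.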

The nature of experiment [6]: qHTS assay to identify small molecule agonists of the estrogen receptor beta (ER-beta) signaling pathway - cell viability counter screen (AID 1259380). Further: nearly all actives have a fitted effect of over 30% in size. Further: potency means the concentration at half of the fitted maximal effect. The gist of the method: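 ER-beta-UAS-bla HEK293T cells in medium with 2% charcoal-stripped FBS were preincubated 6 hr at 37C, dosed with compound in DMSO for 16 hr, then after the bla read, CellTiter-Glo was added for 30 min at room temperature; luminescence recorded.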

For experiment [7], the target named is Androgen receptor (Homo sapiens) (UniProt P10275). Put plainly: qHTS assay to identify small molecule agonists of the androgen receptor (AR) signaling pathway in the presence of an antagonist (AID 1259381; calls by dose curve; further: nearly all actives have a fitted effect of over 15% in size). An outline of the steps:
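MDA-kb2 human breast carcinoma cells carrying an MMTV-luciferase reporter (AR- and GR-responsive) were treated with compounds at 15 concentrations plus 3.0uM final nilutamide for 16hr at 37C without CO2; luminescence was read after ONE-Glo addition.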

Experiment [8] in a line: qHTS assay to identify small molecule antagonists of the estrogen receptor beta (ER-beta) signaling pathway - cell viability counter screen (AID 1259382). Further: series mostly up to about 92 µM; nearly all actives have a fitted effect of over 55% in size. An outline of the steps:
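ER-beta-UAS-bla HEK293T cells (2,000/well, 2% charcoal-stripped FBS) were pre-incubated 6 hr at 37C, then given compound plus 1nM final 17-beta-estradiol for 16 hr. Viability was read in the same wells by CellTiter-Glo luminescence after 30 min at room temperature.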

Experiment [9] is described as follows: qHTS assay to identify small molecule agonists or antagonists of the thyroid stimulating hormone receptor (TSHR) signaling pathway - wild type cell line counter screen (AID 1259384; calls by dose curve). The gist of the method: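 Wild-type HEK293 cells were plated 18 h at 37 C/5% CO2, pin-dosed with compound plus Ro20-1724 medium, held 30 min at room temperature, then given cAMP-d2 and anti-cAMP-cryptate; fluorescence was read after 1 h. Fifteen concentrations, triplicate.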

The target of experiment [10] is Thyrotropin receptor (Homo sapiens) (UniProt P16473). The experiment can be described thus: qHTS assay to identify small molecule antagonists of the thyroid stimulating hormone receptor (TSHR) signaling pathway (AID 1259385; calls by dose curve; further: nearly all actives have a fitted effect of over 20% in size). The gist of the method: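 TSHR-HEK293 cells were plated and held 18 h at 37C/5% CO2, then given compound plus Ro20-1724 and stimulated with TSH at 1.5 ng/mL final. After 30 min at room temperature, cAMP was detected with cAMP-d2/anti-cAMP-cryptate (1 h) by fluorescence.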
Chain of Thyrotropin receptor (Homo sapiens) (P16473 whole entry, looked up): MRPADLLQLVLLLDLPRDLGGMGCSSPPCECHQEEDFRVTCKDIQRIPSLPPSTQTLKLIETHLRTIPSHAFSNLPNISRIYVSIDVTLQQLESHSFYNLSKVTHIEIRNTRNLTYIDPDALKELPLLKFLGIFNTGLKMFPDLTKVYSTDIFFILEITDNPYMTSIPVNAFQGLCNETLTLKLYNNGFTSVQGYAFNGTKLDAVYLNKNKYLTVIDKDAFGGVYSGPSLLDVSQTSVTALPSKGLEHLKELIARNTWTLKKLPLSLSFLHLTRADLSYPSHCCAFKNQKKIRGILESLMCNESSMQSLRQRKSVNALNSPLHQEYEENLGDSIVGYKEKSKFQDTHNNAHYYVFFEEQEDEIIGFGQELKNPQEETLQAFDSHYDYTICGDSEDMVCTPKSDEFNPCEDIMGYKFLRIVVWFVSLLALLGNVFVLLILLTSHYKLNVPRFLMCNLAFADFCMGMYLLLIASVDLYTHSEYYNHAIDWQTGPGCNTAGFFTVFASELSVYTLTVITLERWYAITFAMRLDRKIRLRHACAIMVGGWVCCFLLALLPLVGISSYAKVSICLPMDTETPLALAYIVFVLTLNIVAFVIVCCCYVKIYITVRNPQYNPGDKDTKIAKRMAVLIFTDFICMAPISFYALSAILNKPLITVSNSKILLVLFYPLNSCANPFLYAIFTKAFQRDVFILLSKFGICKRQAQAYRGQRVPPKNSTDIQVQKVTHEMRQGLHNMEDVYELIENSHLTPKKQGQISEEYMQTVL

Experiment [11] in a line: qHTS assay to identify small molecule agonists of the estrogen receptor alpha (ER-alpha) signaling pathway in the presence of an antagonist - cell viability counter screen (AID 1259386).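 Further: cells exposed to compounds for 22 h at 37 °C before the viability read; nearly all actives have a fitted effect of over 30% in size.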 Further: potency means the concentration at half of the fitted maximal effect. An outline of the steps:
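VM7Luc4E2 cells (endogenous full-length ER-alpha, 4×ERE-luciferase) were held 5 days in phenol red-free medium with 10% charcoal-stripped FBS, plated, then given 10.0nM ICI-182,780 and compounds at 15 concentrations for 22hr at 37C; viability read by CellTiter-Fluor fluorescence.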

In experiment [12] the target is Progesterone receptor (Homo sapiens) (UniProt P06401). Put plainly: qHTS assay to identify small molecule agonists of the progesterone receptor (PR) signaling pathway (AID 1346784; calls by dose curve; further: nearly all actives have a fitted effect of over 30% in size). The gist of the method:
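Fluorescence from LiveBLAzer B/G FRET substrate cleavage (2 hr, RT) reported PR activation in PR-UAS-bla HEK 293T cells treated 16 hr at 37C/5% CO2 with compounds; medium contained 2% charcoal-stripped FBS.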

Experiment [13] shares this target. Put plainly: qHTS assay to identify small molecule antagonists of the progesterone receptor (PR) signaling pathway (AID 1346795; active means well fitted inhibition curve with a large enough effect in the signal ratio in the repeat runs, not every such curve was filed as active; the % refers to the signal ratio; further: potency means the concentration at half of the fitted maximal effect). An outline of the steps:
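Fluorescence intensity measured 2 hr after adding beta-lactamase FRET substrate to PR-UAS-bla HEK293T cells that had been co-treated 16 hr with compound and 1 nM R5020 (final concentration) in 2% charcoal-stripped FBS.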

Experiment [14] in a line: qHTS assay to identify small molecule antagonists of the progesterone receptor (PR) signaling pathway - cell viability counter screen (AID 1346798). Further: series mostly up to about 92 µM; nearly all actives have a fitted effect of over 50% in size. The gist of the method: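 CellTiter-Glo luminescence; PR-UAS-bla HEK293T, 3,000 cells/well; compound + R5020, 16 hr, 37C/5% CO2; 30 min RT before read.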
The nature of experiment [15]: qHTS assay to identify small molecule agonists of the progesterone receptor (PR) signaling pathway - cell viability counter screen (AID 1346799; calls by dose curve; further: nearly all actives have a fitted effect of over 45% in size). The gist of the method:
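In parallel with the beta-lactamase readout, cytotoxicity toward PR-UAS-bla HEK293T cells was measured by CellTiter-Glo luminescence following 16 hr compound incubation in 2% charcoal-stripped FBS medium.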

A short description of experiment [16]: qHTS assay to identify small molecule antagonists of the TGF-beta/Smad signaling pathway - cell viability counter screen (AID 1346824). Further: nearly all actives have a fitted effect of over 50% in size. The gist of the method:
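SBE-bla HEK 293T cells were plated overnight at 37 C, then given compounds in DMSO plus TGF-beta1 (added as 0.25 ng/mL solution) for 5 hr. After the bla read, CellTiter-Glo was added to the same wells and luminescence read after 30 min at room temperature.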

Experiment [17] in a line: qHTS assay to identify small molecule agonists of the TGF-beta/Smad signaling pathway - cell viability counter screen (AID 1346829). Further: top concentration of the series differs between compounds; nearly all actives have a fitted effect of over 45% in size. The gist of the method:
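HEK 293T SBE-bla line, 5 hr compound exposure at 37 C, multiplexed CellTiter-Glo viability read by luminescence.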

The nature of experiment [18]: qHTS assay to identify small molecule agonists of the TGF-beta/Smad signaling pathway (AID 1346859; active means well fitted activation curve with a large enough effect in the signal ratio in the repeat runs, not every such curve was filed as active; the % refers to the signal ratio; further: series mostly up to about 77 µM). An outline of the steps:
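After overnight seeding, SBE-bla HEK 293T cells are dosed with compounds in DMSO and kept 5 hr at 37 C, 5% CO2. LiveBLAzer-type FRET substrate is then applied for 2 hr at room temperature.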

For experiment [19], the target named is Thyrotropin-releasing hormone receptor (Homo sapiens) (UniProt P34981). The experiment can be described thus: qHTS assay to identify small molecule antagonists of the thyrotropin-releasing hormone receptor (TRHR) signaling pathway (AID 1346877; active means well fitted inhibition curve with a large enough effect in the repeat runs, not every such curve was filed as active; further: series mostly up to about 51 µM). An outline of the steps:
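TRHR-expressing HEK293 cells were seeded, cultured 18 h at 37 °C, then loaded with calcium dye for 2 h. Compounds were pre-incubated 5 min at room temperature before 1 nM TRH (final) was added, and kinetic fluorescence was recorded for 3 min.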

The target of experiment [20] is Estrogen receptor (Homo sapiens) (UniProt P03372). Put plainly: qHTS assay to identify small molecule agonists of the estrogen receptor alpha (ER-alpha) signaling pathway in the presence of an antagonist (AID 1259383; calls by dose curve; further: top concentration of the series differs between compounds; nearly all actives have a fitted effect of over 15% in size). An outline of the steps: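 VM7Luc4E2 cells (endogenous full-length ER-alpha, 4×ERE-luciferase) were precultured 5 days in phenol red-free medium with 10% charcoal-stripped FBS, given 10.0nM ICI-182,780 (final), then treated with compounds at 15 concentrations for 22hr at 37C; luminescence read with ONE-Glo.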
Chain of Estrogen receptor (Homo sapiens) (P03372 whole entry, looked up): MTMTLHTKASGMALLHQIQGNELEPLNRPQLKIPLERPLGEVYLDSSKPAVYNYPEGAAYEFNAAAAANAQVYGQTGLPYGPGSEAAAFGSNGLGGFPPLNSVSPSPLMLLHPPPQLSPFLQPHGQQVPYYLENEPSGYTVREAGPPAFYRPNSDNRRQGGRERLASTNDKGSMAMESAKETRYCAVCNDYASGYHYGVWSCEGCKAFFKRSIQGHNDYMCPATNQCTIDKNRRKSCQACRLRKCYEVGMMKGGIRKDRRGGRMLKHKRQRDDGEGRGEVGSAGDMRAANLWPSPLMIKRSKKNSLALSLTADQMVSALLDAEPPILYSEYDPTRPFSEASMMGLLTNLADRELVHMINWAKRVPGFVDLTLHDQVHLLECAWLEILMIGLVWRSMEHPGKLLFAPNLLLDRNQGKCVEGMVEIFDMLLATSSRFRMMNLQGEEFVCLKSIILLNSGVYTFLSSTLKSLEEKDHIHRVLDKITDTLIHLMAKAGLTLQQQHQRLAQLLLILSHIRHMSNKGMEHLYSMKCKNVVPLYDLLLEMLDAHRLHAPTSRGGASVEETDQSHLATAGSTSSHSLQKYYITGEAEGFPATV

Unmarked numbers belong to inactive results. Inconclusive results are not listed. Calls of active or inactive are those of the source. Unless noted, the call rests on the fitted dose curve; in most records, active means well fitted curve in the direction sought with a large enough effect in the repeat runs; inconclusive means weak or mixed curves; inactive means no such curve, though single readings can be large; an effect the other way counts as inactive or inconclusive.

Chain of Progesterone receptor (Homo sapiens) (P06401 whole entry, looked up): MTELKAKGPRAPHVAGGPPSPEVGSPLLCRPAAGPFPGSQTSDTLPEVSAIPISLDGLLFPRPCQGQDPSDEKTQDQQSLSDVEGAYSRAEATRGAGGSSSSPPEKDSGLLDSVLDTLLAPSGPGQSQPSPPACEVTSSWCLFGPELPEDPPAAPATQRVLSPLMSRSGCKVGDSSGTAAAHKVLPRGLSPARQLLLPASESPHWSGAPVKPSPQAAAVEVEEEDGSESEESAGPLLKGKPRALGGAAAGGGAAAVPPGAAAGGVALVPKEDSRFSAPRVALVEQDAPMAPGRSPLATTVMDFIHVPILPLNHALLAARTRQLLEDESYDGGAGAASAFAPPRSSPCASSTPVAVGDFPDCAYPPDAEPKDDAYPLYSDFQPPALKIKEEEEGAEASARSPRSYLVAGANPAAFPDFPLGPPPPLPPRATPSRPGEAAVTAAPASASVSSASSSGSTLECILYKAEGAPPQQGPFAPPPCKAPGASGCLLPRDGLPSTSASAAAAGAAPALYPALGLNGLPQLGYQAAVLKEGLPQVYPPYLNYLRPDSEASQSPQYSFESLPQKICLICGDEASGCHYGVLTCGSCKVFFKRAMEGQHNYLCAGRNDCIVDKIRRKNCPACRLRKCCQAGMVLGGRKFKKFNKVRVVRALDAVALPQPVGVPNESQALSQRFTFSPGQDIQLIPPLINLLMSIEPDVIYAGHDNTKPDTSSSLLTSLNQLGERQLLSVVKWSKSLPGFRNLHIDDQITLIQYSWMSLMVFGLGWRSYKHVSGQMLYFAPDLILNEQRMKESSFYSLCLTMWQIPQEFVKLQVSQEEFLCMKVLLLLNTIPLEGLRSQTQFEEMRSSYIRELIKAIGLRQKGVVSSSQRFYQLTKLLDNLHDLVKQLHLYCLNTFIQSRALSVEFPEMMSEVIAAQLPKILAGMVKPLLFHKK
Chain of Thyrotropin-releasing hormone receptor (Homo sapiens) (P34981 whole entry, looked up): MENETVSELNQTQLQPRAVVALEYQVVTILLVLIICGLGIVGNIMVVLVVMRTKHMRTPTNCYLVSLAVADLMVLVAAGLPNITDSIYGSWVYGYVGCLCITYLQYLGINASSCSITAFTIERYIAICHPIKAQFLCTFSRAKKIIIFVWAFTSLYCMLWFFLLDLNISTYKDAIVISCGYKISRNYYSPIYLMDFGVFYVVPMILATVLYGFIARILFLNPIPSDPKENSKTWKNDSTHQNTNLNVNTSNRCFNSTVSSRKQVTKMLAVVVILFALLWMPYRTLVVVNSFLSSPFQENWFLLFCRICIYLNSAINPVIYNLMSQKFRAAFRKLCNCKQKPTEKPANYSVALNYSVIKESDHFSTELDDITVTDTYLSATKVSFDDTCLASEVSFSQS
Chain of Androgen receptor (Homo sapiens) (P10275 whole entry, looked up): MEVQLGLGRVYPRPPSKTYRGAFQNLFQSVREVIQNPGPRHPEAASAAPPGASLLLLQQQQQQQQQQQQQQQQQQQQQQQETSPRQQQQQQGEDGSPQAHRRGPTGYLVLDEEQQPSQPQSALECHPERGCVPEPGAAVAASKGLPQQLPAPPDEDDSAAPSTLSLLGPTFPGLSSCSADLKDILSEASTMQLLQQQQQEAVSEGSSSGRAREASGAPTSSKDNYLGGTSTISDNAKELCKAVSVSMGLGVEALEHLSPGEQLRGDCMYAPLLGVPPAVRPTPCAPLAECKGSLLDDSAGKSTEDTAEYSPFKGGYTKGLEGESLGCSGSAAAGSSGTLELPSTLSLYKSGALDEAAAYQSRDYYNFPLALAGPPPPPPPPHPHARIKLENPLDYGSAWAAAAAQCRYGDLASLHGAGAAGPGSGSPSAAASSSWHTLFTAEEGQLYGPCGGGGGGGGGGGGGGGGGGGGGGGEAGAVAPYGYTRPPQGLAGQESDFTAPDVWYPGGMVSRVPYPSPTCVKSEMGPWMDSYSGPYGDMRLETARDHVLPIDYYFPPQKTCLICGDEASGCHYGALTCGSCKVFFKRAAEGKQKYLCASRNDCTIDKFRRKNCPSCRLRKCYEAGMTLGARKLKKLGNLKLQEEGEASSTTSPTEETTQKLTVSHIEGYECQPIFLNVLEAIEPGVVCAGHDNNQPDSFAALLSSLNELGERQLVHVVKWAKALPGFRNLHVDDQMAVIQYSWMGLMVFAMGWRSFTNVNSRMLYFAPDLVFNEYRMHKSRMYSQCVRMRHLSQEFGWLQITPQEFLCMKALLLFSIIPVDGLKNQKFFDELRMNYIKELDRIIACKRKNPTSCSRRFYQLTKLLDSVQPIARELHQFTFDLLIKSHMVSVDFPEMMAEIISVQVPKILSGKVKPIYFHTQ

With `CCCCCC[N+](=O)[O-]`, the Potency result in [1], in experiment [2], in experiment [3], in experiment [4], in experiment [5] and in experiment [6] was “inactive” throughout. For the same compound, the Potency result in [7], in experiment [8], in [10], in experiment [11], in [12] and in [13] was “inactive” throughout. Also, the Potency entry in experiment [14], in [15], in experiment [16], in experiment [17] and in [19] was “inactive” in each case. Also, the call in [9] and in experiment [18] was inactive.

Take `CC(=O)C(C)(C)C`: the Potency result in experiment [1], in experiment [2], in experiment [3], in experiment [4], in experiment [5] and in experiment [6] was “inactive” throughout. Further, the Potency entry in [8], in experiment [20], in [10], in experiment [11], in [12] and in experiment [13] was “inactive” each time. Besides, the Potency result in experiment [14], in [15], in experiment [16], in [17] and in [19] was “inactive” in each case. Besides, the compound was classed as inactive in [9] and in experiment [18].

In the case of `CCBr`, the Potency entry in experiment [1], in [2], in [3], in [4], in experiment [5] and in [6] was “inactive” throughout. Besides, the Potency result in experiment [8], in experiment [20], in experiment [10], in experiment [11], in [12] and in [13] was “inactive” throughout. For the same compound, the Potency result in experiment [14], in experiment [15], in experiment [16], in experiment [17] and in experiment [19] was “inactive” each time. Further, the call in [9] and in experiment [18] was inactive.

For `O=C(CBr)Nc1ccc(Cl)cc1C(=O)c1ccccc1F`, the Potency entry in experiment [1], in experiment [2], in experiment [3], in experiment [4], in experiment [5] and in experiment [6] was “inactive” throughout. For the same compound, the Potency entry in [7], in experiment [8], in experiment [20], in experiment [10], in experiment [11] and in experiment [12] was “inactive” throughout. Further, the Potency entry in experiment [14], in experiment [15], in experiment [16], in experiment [17] and in experiment [19] was “inactive” in each case. Further, the compound was called inactive in [9] and in [18]. Further, the Potency in experiment [13] is 21.1 µM (active).

`Cc1ccc(N)cc1C`: the Potency result in [1], in experiment [2], in experiment [3], in [4], in experiment [5] and in experiment [6] was “inactive” throughout. Moreover, the Potency entry in experiment [8], in experiment [10], in experiment [11], in experiment [12], in [13] and in [14] was “inactive” each time. In addition, the Potency result in experiment [15], in [16], in [17] and in [19] was “inactive” each time. In addition, the outcome in experiment [9] and in experiment [18] was inactive.

On to `CCCCCCCCCC(=O)O[C@H]1CC[C@H]2[C@@H]3CCC4=CC(=O)CC[C@@H]4[C@H]3CC[C@]12C`, for which the Potency result in experiment [1], in [2], in experiment [3], in [4], in [5] and in [6] was “inactive” throughout. For the same compound, the Potency result in [8], in experiment [20], in experiment [11], in experiment [14], in experiment [15] and in experiment [16] was “inactive” each time. The Potency entry in experiment [17] and in [19] was “inactive” in each case. Besides, the result in [18] was inactive.

Regarding `CO/C=C(/C(=O)OC)c1ccccc1COc1cccc(C(F)(F)F)n1`, the Potency entry in [1], in experiment [3], in experiment [8], in experiment [20], in experiment [12] and in [14] was “inactive” throughout. Further, the Potency result in [16], in experiment [17] and in experiment [19] was “inactive” in each case. The Potency in [2] is 0.544 µM (active); in experiment [4], 3.85 µM (active); in experiment [5], 5.44 µM (active); in experiment [6], 4.85 µM (active); in [11], 8.63 µM (active). The outcome in [9] and in experiment [18] was inactive.
